The campaign covered roughly 5,500 compounds. About 2,000 (36%) were called active. Another 18% or so got no clear call; they are omitted. Rule as the data show it: active = normalized growth mostly below about 0.91 (no sharp cut-off); inconclusive = no clear call, values can overlap the other calls; inactive = mostly above about 0.92. This is one part of the list.
Experiment: chemical genetic growth profiling, strain panel (AID 1159580);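 also: tested at 20 µM; growth read once vehicle control cultures reached saturation at 30 °C; 1 = growth at the plate median or of vehicle wells; lower values mean less growth of the strain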
Conditions: S. cerevisiae deletion strains, growth OD

Measured: normalized growth

COc1ccc(-c2cc(=O)c3c(O)cc(O[C@H]4O[C@H](CO[C@@H]5O[C@@H](C)[C@H](O)[C@@H](O)[C@H]5O)[C@@H](O)[C@H](O)[C@H]4O)cc3o2)cc1
inactive: locus YAL013W, strain DEP1, stronger effect = lower value 1.01 | locus YAL021C, strain ccr4, stronger effect = lower value 1 | locus YAL026C, strain drs2, stronger effect = lower value 1.03 | locus YAL030W, strain snc1, stronger effect = lower value 1 | locus YBL061C, strain skt5, stronger effect = lower value 1 | locus YBR009C, strain hhf1, stronger effect = lower value 1 | locus YBR021W, strain FUR4, stronger effect = lower value 1 | locus YBR023C, strain chs3, stronger effect = lower value 1.01 | locus YBR171W, strain sec66, stronger effect = lower value 1.01 | locus YBR229C, strain ROT2, stronger effect = lower value 1 | locus YBR231C, strain swc5, stronger effect = lower value 1.01 | locus YBR279W, strain paf1, stronger effect = lower value 1 | locus YCL011C, strain gbp2, stronger effect = lower value 1 | locus YCL016C, strain dcc1, stronger effect = lower value 0.989 | locus YCL029C, strain bik1, stronger effect = lower value 1.02 | locus YCL061C, strain MRC1, stronger effect = lower value 1.01 | locus YCL069W, strain vba3, stronger effect = lower value 0.968 | locus YCR088W, strain abp1, stronger effect = lower value 1.01 | locus YDL005C, strain med2, stronger effect = lower value 1 | locus YDL035C, strain GPR1, stronger effect = lower value 1 | locus YDL040C, strain nat1, stronger effect = lower value 1.01 | locus YDL074C, strain BRE1, stronger effect = lower value 1.03 | locus YDL101C, strain DUN1, stronger effect = lower value 1.03 | locus YDL185W, strain tfp1, stronger effect = lower value 1.02 | locus YDL192W, strain arf1, stronger effect = lower value 1.02 | locus YDR001C, strain nth1, stronger effect = lower value 0.998 | locus YDR069C, strain doa4, stronger effect = lower value 1.01 | locus YDR101C, strain arx1, stronger effect = lower value 1.01 | locus YDR137W, strain rgp1, stronger effect = lower value 1.02 | locus YDR159W, strain sac3, stronger effect = lower value 1.02 | locus YDR162C, strain NBP2, stronger effect = lower value 1.01 | locus YDR195W, strain ref2 1 | locus YDR297W, strain sur2, stronger effect = lower value 0.998 | locus YDR318W, strain mcm21, stronger effect = lower value 1.01 | locus YDR334W, strain swr1, stronger effect = lower value 1 | locus YDR335W, strain msn5, stronger effect = lower value 0.992 | locus YDR388W, stronger effect = lower value 1.02 | locus YDR392W, strain spt3, stronger effect = lower value 1 | locus YDR502C, strain sam2, stronger effect = lower value 1.02 | locus YEL003W, strain gim4, stronger effect = lower value 1.01 | locus YEL037C, strain rad23, stronger effect = lower value 1.01 | locus YEL061C, strain CIN8 (second series), stronger effect = lower value 0.995 | locus YEL061C, strain CIN8, stronger effect = lower value 1 | locus YER015W, strain faa2, stronger effect = lower value 1 | locus YER016W, strain bim1, stronger effect = lower value 1 | locus YER110C, stronger effect = lower value 1.02 | locus YER111C, strain swi4, stronger effect = lower value 1 | locus YER155C, strain BEM2 (second series), stronger effect = lower value 1.02 | locus YER155C, strain BEM2, stronger effect = lower value 1.01 | locus YER167W, strain BCK2, stronger effect = lower value 1.02 | locus YFR010W, strain ubp6, stronger effect = lower value 1.01 | locus YGL078C, strain dbp3, stronger effect = lower value 1.01 | locus YGL086W, strain mad1, stronger effect = lower value 1.03 | locus YGL167C, strain pmr1, stronger effect = lower value 0.995 | locus YGL173C, strain kem1, stronger effect = lower value 1.02 | locus YGL227W, strain vid30, stronger effect = lower value 1.01 | locus YGL240W, strain doc1, stronger effect = lower value 1.02 | locus YGL248W, strain PDE1, stronger effect = lower value 1.01 | locus YGL253W, strain hxk2, stronger effect = lower value 0.986 | locus YGR078C, strain PAC10, stronger effect = lower value 1.03 | locus YGR135W, strain pre9, stronger effect = lower value 1.01 | locus YGR229C, strain SMI1, stronger effect = lower value 1.02 | locus YGR252W, strain gcn5, stronger effect = lower value 1.04 | locus YHR013C, strain ard1, stronger effect = lower value 1.01 | locus YHR027C, strain rpn1, stronger effect = lower value 0.998 | locus YHR030C, strain SLT2, stronger effect = lower value 0.992 | locus YHR079C, strain IRE1 (second series), stronger effect = lower value 1.01 | locus YHR094C, strain hxt1, stronger effect = lower value 1.01 | locus YHR129C, strain ARP1, stronger effect = lower value 1.01 | locus YHR142W, strain chs7, stronger effect = lower value 0.983 | locus YHR200W, strain rpn10, stronger effect = lower value 1.02 | locus YIL066C, strain RNR3, stronger effect = lower value 1.01 | locus YIL073C, strain SPO22, stronger effect = lower value 1.08 | locus YIL125W, strain kgd1, stronger effect = lower value 1.02 | locus YIR030C, strain dcg1, stronger effect = lower value 1.02 | locus YJL092W, strain hpr5, stronger effect = lower value 0.997 | locus YJL095W, strain BCK1 (second series), stronger effect = lower value 1 | locus YJL095W, strain BCK1, stronger effect = lower value 1.05 | locus YJL115W, strain asf1, stronger effect = lower value 1 | locus YJL129C, strain trk1, stronger effect = lower value 1.01 | locus YJL134W, strain LCB3, stronger effect = lower value 0.994 | locus YJL154C, strain vps35, stronger effect = lower value 0.999 | locus YJL164C, strain tpk1, stronger effect = lower value 0.991 | locus YJL166W, strain qcr8, stronger effect = lower value 1 | locus YJL168C, strain set2, stronger effect = lower value 1.02 | locus YJL187C, strain SWE1 (second series), stronger effect = lower value 1.03 | locus YJL187C, strain SWE1, stronger effect = lower value 1.01 | locus YJR043C, strain POL32, stronger effect = lower value 0.972 | locus YKL009W, strain mrt4, stronger effect = lower value 1.04 | locus YKL068W, stronger effect = lower value 1.01 | locus YKL085W, strain MDH1 (second series), stronger effect = lower value 0.999 | locus YKL085W, strain MDH1, stronger effect = lower value 0.999 | locus YKL160W, strain elf1, stronger effect = lower value 0.999 | locus YKL190W, strain CNB1, stronger effect = lower value 0.994 | locus YKR001C, strain vps1, stronger effect = lower value 1.04 | locus YKR026C, strain gcn3, stronger effect = lower value 1 | locus YKR091W, strain srl3, stronger effect = lower value 1 | locus YLL001W, strain dnm1, stronger effect = lower value 0.969 | locus YLL026W, stronger effect = lower value 1 | locus YLL041C, strain sdh2, stronger effect = lower value 1.01 | locus YLR027C, strain aat2, stronger effect = lower value 0.981 | locus YLR039C, strain RIC1, stronger effect = lower value 1.06 | locus YLR058C, strain SHM2, stronger effect = lower value 1.01 | locus YLR102C, strain apc9, stronger effect = lower value 1.02 | locus YLR221C, strain rsa3, stronger effect = lower value 1.01 | locus YLR258W, strain gsy2, stronger effect = lower value 0.991 | locus YLR262C, strain YPT6 (second series), stronger effect = lower value 0.988 | locus YLR262C, strain YPT6, stronger effect = lower value 1.1 | locus YLR268W, strain sec22, stronger effect = lower value 1.05 | locus YLR320W, strain mms22, stronger effect = lower value 1.03 | locus YLR330W, strain CHS5, stronger effect = lower value 1 | locus YLR342W, strain FKS1 (second series), stronger effect = lower value 1.01 | locus YLR342W, strain FKS1, stronger effect = lower value 0.996 | locus YLR357W, strain rsc2, stronger effect = lower value 0.996 | locus YLR370C, strain arc18, stronger effect = lower value 1 | locus YLR371W, strain rom2, stronger effect = lower value 1.02 | locus YLR384C, strain iki3, stronger effect = lower value 0.99 | locus YLR418C, strain cdc73, stronger effect = lower value 0.994 | locus YML016C, strain PPZ1, stronger effect = lower value 1 | locus YML032C, strain rad52, stronger effect = lower value 0.998 | locus YML120C, strain ndi1, stronger effect = lower value 1 | locus YML124C, strain tub3, stronger effect = lower value 1.02 | locus YMR058W, strain fet3, stronger effect = lower value 1 | locus YMR078C, strain ctf18, stronger effect = lower value 1.02 | locus YMR125W, strain sto1, stronger effect = lower value 0.958 | locus YMR129W, stronger effect = lower value 0.999 | locus YMR205C, strain PFK2, stronger effect = lower value 1 | locus YMR223W, strain ubp8, stronger effect = lower value 1.01 | locus YMR231W, strain pep5, stronger effect = lower value 1 | locus YMR307W, strain GAS1, stronger effect = lower value 1.03 | locus YNL067W, strain RPL9B, stronger effect = lower value 1.04 | locus YNL071W, strain lat1, stronger effect = lower value 1.01 | locus YNL128W, strain TEP1, stronger effect = lower value 1.02 | locus YNL209W, strain ssb2, stronger effect = lower value 0.991 | locus YNL233W, strain BNI4, stronger effect = lower value 1.04 | locus YNL248C, strain rpa49, stronger effect = lower value 1.02 | locus YNL250W, strain rad50, stronger effect = lower value 1.02 | locus YNL271C, strain bni1, stronger effect = lower value 1.02 | locus YNL298W, strain CLA4, stronger effect = lower value 1.02 | locus YNL307C, strain MCK1, stronger effect = lower value 1.02 | locus YNL322C, strain KRE1 (second series), stronger effect = lower value 1 | locus YNL322C, strain KRE1, stronger effect = lower value 1 | locus YNR049C, strain mso1, stronger effect = lower value 0.991 | locus YNR052C, strain pop2, stronger effect = lower value 1.02 | locus YOL006C, strain TOP1, stronger effect = lower value 1.15 | locus YOL012C, strain htz1 1.14 | locus YOL147C, strain pex11, stronger effect = lower value 1.01 | locus YOR001W, strain rrp6, stronger effect = lower value 1.02 | locus YOR061W, strain CKA2, stronger effect = lower value 1 | locus YOR069W, strain VPS5, stronger effect = lower value 1.01 | locus YOR070C, strain gyp1, stronger effect = lower value 1.02 | locus YOR080W, strain dia2, stronger effect = lower value 0.998 | locus YOR083W, strain WHI5, stronger effect = lower value 1.01 | locus YOR106W, strain vam3, stronger effect = lower value 0.988 | locus YOR136W, strain idh2, stronger effect = lower value 1.03 | locus YOR144C, strain elg1, stronger effect = lower value 1.01 | locus YOR184W, strain ser1, stronger effect = lower value 1.01 | locus YOR265W, strain rbl2, stronger effect = lower value 0.998 | locus YOR270C, strain vph1, stronger effect = lower value 1.02 | locus YOR290C, strain snf2, stronger effect = lower value 0.985 | locus YOR316C, strain cot1, stronger effect = lower value 1.01 | locus YPL051W, strain arl3, stronger effect = lower value 1.01 | locus YPL078C, strain atp4, stronger effect = lower value 1.02 | locus YPL106C, strain sse1, stronger effect = lower value 1.01 | locus YPL240C, strain hsp82, stronger effect = lower value 0.995 | locus YPL241C, strain CIN2, stronger effect = lower value 0.993 | locus YPR119W, strain clb2, stronger effect = lower value 1.02 | locus YPR141C, strain kar3, stronger effect = lower value 1.01 | locus YPR163C, strain tif3, stronger effect = lower value 1.02 | locus YPR167C, strain met16, stronger effect = lower value 1.01 | strain wtn01, stronger effect = lower value 1.04

Reference: PubChem BioAssay AID1159580 (chemical genetic matrix, 2015)
